A selection: hits, their analogues and other compounds. The true share with any hit is near 3.5%.
Autofluor counter: flagged as autofluorescent in microsphere protease counterscreen; compound autofluorescence counterscreen, microsphere flow cytometry; stronger effect = higher value; fluorescence intensity (no concentration beside the values); 360,000 tested, 3.1% active; AID 624483; in the data active means fluorescence intensity above about 16000; inconclusive means no clear call, values can overlap the other calls
BoNT-A LC inh2: BoNT/A light chain protease inhibitors, primary screen, biochemical, flow cytometry, MLPCN library. multiplex microsphere protease substrate cleavage. inhibition, % at 10 µM. 360,000 tested, 0.17% active. AID 588499, 2011
BJeLR viability: MLPCN primary cell-based screen for lethality selective to Ras in HRASV12 cells | 300,000 tested, 0.17% active | BJeLR (HRASV12) viability, CellTiter-Glo ATP luminescence, 48 h | AID 1554, 2009 | inhibition, % (test concentration not listed); in the data active means inhibition above about 50%; inconclusive means no clear call, values can overlap the other calls
BoNT F protease: BoNT/F light chain protease inhibitors, primary screen, biochemical, flow cytometry, MLPCN library; Botulinum neurotoxin type F light chain protease (Clostridium botulinum); Multiplex microsphere protease cleavage assay; inhibition, % at 10 µM; 360,000 tested, 0.22% active; AID 588497, 2011; in the data active means inhibition above about 35%, passing the limit was not always enough; inconclusive means no clear call, values can overlap the other calls
Anthrax LF prot: Bacillus anthracis LF protease inhibitors, primary screen, biochemical, multiplex microsphere, MLPCN library. Lethal factor (Bacillus anthracis), P15917. multiplex microsphere protease cleavage assay. inhibition, % at 10 µM. 360,000 tested, 0.12% active
Hits are given with their value; n = inactive; u = inconclusive; x = not tested or not shown. Unless noted, no stated cut-off is given here; in the data, active means inhibition above about 30%; inconclusive means no clear call, values can overlap the other calls; inactive means below that.

SMILES	Autofluor counter	BoNT-A LC inh2	BJeLR viability	BoNT F protease	Anthrax LF prot
Cn1c(=O)c2c(nc(CN3CCC(Cc4ccccc4)CC3)n2CCN2CCOCC2)n(C)c1=O	27251	n	x	n	n
CC(C)n1c(/C=C/[C@H](O)C[C@H](O)CC(=O)O)c(-c2ccc(F)cc2)c2ccccc21	n	n	x	n	n
CC(C)CNC(=O)COC(=O)c1c2c(nc3ccccc13)/C(=C/c1cccs1)CC2	n	31	n	n	n
CN1CCCCCC1=Nc1ccc([N+](=O)[O-])cc1	n	n	n	39	n
O=C(NCCCCCCNC(=O)C1CCCC1)C1CCCC1	21472	u	n	n	n
O=C(NCC(c1cccnc1)N1CCN(c2ccccc2F)CC1)c1cccc(Cl)c1 (configuration not stated)	n	n	n	n	n
CCN=c1scc(-c2ccco2)n1/N=C/c1ccc(OC)c(O)c1	24329	u	n	n	n
COc1ccc(CC(=O)NNC(=O)c2ccc(SCc3cc(F)ccc3F)c([N+](=O)[O-])c2)cc1	22474	n	n	n	n
O=S(=O)(c1ccc(S(=O)(=O)N(Cc2ccccc2)Cc2ccco2)cc1)N1CCCC1	16963	n	n	n	n
CCC(c1nnnn1CCOC)N(Cc1cc2cc(C)c(C)cc2[nH]c1=O)CC1CCCO1 (configuration not stated)	n	n	n	n	n
CCn1c(=O)cc(OCC(=O)NCc2cccs2)c2ccccc21	n	n	n	n	n
Nc1nc(SCCN2C(=O)c3ccccc3C2=O)n[nH]1	18492	u	n	n	n
Cn1ncc2c(O/N=C(\N)c3ccc(C(C)(C)C)cc3)ncnc21	n	n	99	n	n
Cc1cccc(NC(=O)Cn2cnc(S(=O)(=O)N3CCCC3)c2)c1C	n	n	n	n	n
COc1ccc(C)cc1-n1nnnc1SCc1nc(N)nc(N(C)C)n1	n	n	x	n	n
Cc1ccccc1Cc1c(C)nc2nc(SCC(=O)NCc3ccco3)nn2c1C	n	n	n	n	n
COc1ccc(CNC(=O)CN(C)S(=O)(=O)c2ccccc2)cc1	n	n	x	n	n
S=C(c1ccc(Cl)cc1)N1CCN(Cc2ccccc2)CC1	n	n	n	n	n
O=C(O)C1CC=CCC1C(=O)NCc1ccccc1 (configuration not stated)	22945	n	n	n	n
COc1nc(C#N)c(N2CCOCC2)o1	23391	n	n	n	n
CCn1c(SCc2nc(-c3ccccc3)no2)nc2ccccc21	n	n	n	n	n
Cc1ccc(-n2[nH]c(C)c(C=Nc3ccc4[nH]c(=O)[nH]c4c3)c2=O)cc1	n	n	n	n	n
Cc1ccccc1-c1nc(CN2CCCC(C(=O)NCCCN3CCOCC3)C2)c(C)o1 (configuration not stated)	24221	n	n	n	n
N#Cc1c(SCC(N)=O)nsc1SCc1ccc(Cl)cc1	22700	u	n	n	n
CC1(C)CN(C(Cc2ccccc2)C(N)=O)C1=O (configuration not stated)	n	n	n	n	n
SMILES	Autofluor counter	BoNT-A LC inh2	BJeLR viability	BoNT F protease	Anthrax LF prot
Cc1ccc(OCC(O)CN2CCN(CC(O)COc3ccc(C)cc3)CC2)cc1 (configuration not stated)	17745	n	n	n	n
CC(C)NC(=O)C1(C)Cc2c(-c3ccc(N(C)C)cc3)ccnc2O1 (configuration not stated)	n	n	x	n	n
COc1ccc(-c2nnc(SCC(=O)N3CCCCC3)o2)cc1OC	n	n	n	n	n
O=C(NCCCO)NC12CC3CC(CC(C3)C1)C2	19797	n	n	n	n
CN1CCCC(C)(C(=O)Nc2cccc(Oc3ccccc3)c2)C1 (configuration not stated)	n	n	x	n	n
Cc1cc(NS(=O)(=O)c2ccc(NC(=O)C(C)Oc3cc(C)c(Cl)c(C)c3)cc2)no1 (configuration not stated)	n	n	n	n	n
Nc1ccc(C(=O)c2ccc3c(c2)OCCO3)cc1N	21110	n	n	n	n
CC1(c2cccs2)CC(c2cccs2)=C(C#N)C(=O)N1 (configuration not stated)	22806	n	n	n	n
NC(=O)c1cc(N2C(=O)C3CC=CCC3C2=O)ccc1N1CCCCC1 (configuration not stated)	23233	n	n	n	n
CCCC(=O)Nc1ccc(Cl)c(NC(=O)c2cccc(OC)c2)c1	n	n	n	n	n
CN(CC(=O)Nc1ccc(F)c(F)c1F)C(=O)c1ccc(=O)[nH]c1	n	n	n	n	n
COc1cccc(-c2nn3c(-c4ccccn4)nnc3s2)c1	19346	u	n	n	n
